Molecules are shown by their SMILES. Inconclusive results are not listed. Active and inactive are the calls of the source. The calls were made as follows: active = hit-call score of the fitted dose curve at least 0.9, where 1 is the maximum; inconclusive = response in the unintended direction; inactive = score below 0.9.

20 molecules from PubChem BioAssay (EPA / NIEHS) can be followed below.

A short description of this assay: TOX21_PR_LUC_Followup_Agonist_viability: Viability Assessment in the Tox21 HEK293 Progesterone Receptor (PR) Agonism Luciferase Follow-Up Assay (AID 2283941).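 Also: loss of signal means cytotoxicity so actives lower viability.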 From the text:
TOX21_PR_LUC_Followup is a secondary assay for specificity for the TOX21_PR_BLA_Agonist assay. To differentiate true PR agonists from cytotoxic substances, this follow up assay is multiplexed with a cell viability assay.TOX21_PR_LUC_Followup_Agonist_viability is an assay readout measuring cellular ATP content and detected with CellTiter-Glo Luciferase-coupled ATP quantitation.TOX21_PR_LUC_Followup_Agonist_viability used a type of viability reporter where loss-of-signal activity can be used to understand changes in the cell viability. Furthermore, this assay endpoint can be referred to as a secondary readout, because this assay has produced multiple assay endpoints where this one serves a viability function. To generalize the intended target to other relatable targets, this assay endpoint is annotated to the cell cycle intended target family, where the subfamily is cytotoxicity.
Quality Control Precautions: Maintain cells below 85-90% confluence in culture medium. For assay purpose, the cells should be cultured in assay medium with 10% charcoal stripped FBS for 5 days with alternate day medium changed to fresh medium. Especially while in assay culture, the cells should not reach more than 85% confluence as they would become harder to detach if they reach over confluence.Assay Protocol: HEK293-PR-A-luc cells were dispensed at 3,000 cells/5 uL/well of culture medium into white wall/solid-bottom 1536-well plates using a Multidrop Combi (ThermoFisher Scientific, Waltham, MA) dispenser. After the assay plates were incubated at 37C and […] for 5 h, 23 nL of compounds dissolved in DMSO, positive controls or DMSO only was transferred to the assay plate by a Pintool station (Kalypsys, San Diego, CA). The plates were incubated at 37C and […] for 16 h. Then 4 uL of ONE-Glo reagent (Promega, Madison, WI) was added to each plate using a BioRAPTR Flying Reagent Dispenser (FRD) workstation (Beckman Coulter, Indianapolis, IN, USA) and luminescence was quantified on a ViewLux (PerkinElmer, Shelton, CT) plate reader after 30 min incubation at room temperature.
Consider `C[C@@H]1C[C@H]2[C@@H]3C[C@H](F)C4=CC(=O)C=C[C@]4(C)[C@@]3(F)[C@@H](O)C[C@]2(C)[C@@]1(O)C(=O)CO`, for which the molecule was classed as inactive. The value for `Clc1ccccc1CN1CCc2sccc2C1` was “inactive”; that for `COC(=O)[C@@H]1CC2=CC(=O)CC[C@]2(C)[C@@]23O[C@@H]2C[C@@]2(C)[C@@H](CC[C@@]24CCC(=O)O4)[C@H]13` was “inactive”; that for `C/C=C1\C(=O)C[C@H]2[C@@H]3CCC4=CC(=O)CC[C@]4(C)[C@H]3CC[C@]12C` was “inactive”. On to `C[C@]12CCC(=O)C=C1CC[C@H]1[C@@H]3CC[C@](O)(C(=O)CO)[C@@]3(C)C[C@H](O)[C@@]12F`, for which the result was inactive. Turning to `CCC(=O)Oc1ccc2c(c1)CC[C@@H]1[C@@H]2CC[C@@]2(C)[C@H]1C[C@@H](OC(=O)CC)[C@@H]2OC(=O)CC`, the result was inactive. With `CN1CCN(C2=Nc3cc(F)ccc3Cc3ccccc32)CC1`, the outcome was inactive. Regarding `COC(=O)C1=C(C)NC(C)=C(C(=O)OC(C)C)C1c1cccc2nonc12` (stereo not given), the outcome was inactive. Consider `CCC(=O)O[C@]1(C(=O)COC)[C@@H](C)C[C@H]2[C@@H]3CCC4=CC(=O)C=C[C@]4(C)C3(F)[C@@H](O)C[C@@]21C` (stereo not given in full), for which the molecule was called inactive. On to `C[C@@H]1C[C@H]2[C@@H]3CCC4=CC(=O)C=C[C@]4(C)[C@@]3(F)[C@@H](O)C[C@]2(C)[C@@]1(O)C(=O)COC(=O)c1ccncc1`, for which the call was inactive. For the molecule `C[C@@H]1CC(=O)NN=C1c1ccc(NN=C(C#N)C#N)cc1`, the molecule was classed as inactive. Take `CCN(CC)CC(=O)OCC(=O)[C@@]1(O)CC[C@H]2[C@@H]3CCC4=CC(=O)CC[C@]4(C)[C@H]3[C@@H](O)C[C@@]21C`: the result was inactive. The value for `Cl/C(=C\n1cncn1)c1ccc(Cl)cc1Cl` was “inactive”; that for `CC(=O)OCC(=O)[C@@]1(O)CC[C@H]2[C@@H]3CCC4=CC(=O)CC[C@]4(C)[C@H]3C(=O)C[C@@]21C` was “inactive”. The value for `CC(=O)OCC(=O)[C@H]1CC[C@H]2[C@@H]3CCC4=CC(=O)CC[C@]4(C)[C@H]3CC[C@]12C` was “inactive”.

As for `C/C=C1/C(=O)C[C@H]2[C@@H]3CCC4=CC(=O)CC[C@]4(C)[C@H]3CC[C@]12C`, the result was inactive. With `CC(=O)O[C@H]1CC[C@@]2(C)C(=CC[C@@H]3[C@@H]2CC[C@]2(C)C(C(C)=O)=CC[C@@H]32)C1`, the molecule was classed as inactive. For `CC(=O)O[C@@H]1CC2C3CCc4cc(OC(=O)c5ccccc5)ccc4C3CCC2(C)[C@H]1OC(C)=O` (stereo not given in full), the call was inactive.

Consider `CC(C)(C)C(O)/C=C/c1ccc2c(c1)OCO2` (stereo not given), for which the outcome was inactive.

As for `CN1CC[C@H](c2c(O)cc(O)c3c(=O)cc(-c4ccccc4Cl)oc23)[C@H](O)C1`, the call was inactive.
